Here are results for 29 compounds from PubChem BioAssay (NCATS).

Each structure is given as a SMILES string. Records with an inconclusive call do not appear. Unmarked numbers belong to inactive results. The source made the active and inactive calls. Calls come from the whole dose curve; as a rule, active = well fitted inhibition curve with a large enough effect; inconclusive = small, poorly fitted or top-dose-only effect; inactive = no such curve, though single readings can be large or run the other way.

In test [1] the test system is Zika virus NS2B-NS3 protease (unlinked complex). In words: Primary screen GU Rhodamine qHTS for Zika virus inhibitors: Unlinked NS2B-NS3 protease assay (AID 1347159). Note: nearly all actives have a fitted effect of over 60% in size. The method, boiled down: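 Enzyme 25 nM in Tris-HCl pH 8.0 + 0.01% Tween 20; compounds up to 114 microM, 15 min RT dark; + Rhod110 substrate 1.5 microM; read t0 and 15 min; delta fluorescence → % inhibition → 4-parameter Hill fit.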

The test system of test [2] is Zika virus NS2B-NS3 protease (linked construct). Put plainly: Primary screen NINDS Rhodamine qHTS for Zika virus inhibitors (AID 1347160). Note: nearly all actives have a fitted effect of over 55% in size. The method, boiled down: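 Enzyme (25 nM, linked NS2B-NS3) was preincubated 15 min with compound in 10 mM Tris-HCl pH 8.0, 0.01% Tween 20. Rhodamine110 substrate (1.5 microM) was then added and fluorescence read at start and after 15 min.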
% is set by controls: 0 for no effect and ±100 for the full control effect.

As for `Cc1nc(Nc2cnn(C3CCNCC3)c2)nc2c1N(C)C(=O)c1cc3ccccc3cc1N2C`, the Potency entry in test [1] and in test [2] was “inactive” throughout.

In the case of `Cc1cc(N2CCOCC2)ccc1Nc1nc(NC2CCCCC2)c2[nH]cnc2n1`, the Potency result in test [1] and in test [2] was “inactive” in each case.

On to `CN(CC1COCCO1)S(=O)(=O)Nc1ccc2ccc3ncc(-c4cnn(C)c4)cc3c(=O)c2c1` (stereo not drawn), for which the Potency result in test [1] and in test [2] was “inactive” each time.

As to `C[C@H](CN(C)C)Oc1nc(Nc2cc3cccc(Cl)c3cn2)cnc1C#N`, the Potency entry in test [1] and in test [2] was “inactive” in each case.

Take `C=CC(=O)N1CCC[C@@H](n2nc(-c3cccc(C(=O)Nc4ccc(C(C)C)c(C)c4)c3)c3c(N)ncnc32)C1`: the Potency result in test [1] and in test [2] was “inactive” each time.

As for `CC(=O)O[C@@H]1[C@H](O[C@@H]2O[C@@H](CO)[C@H](O)[C@H]2O)[C@@H](O[C@@H]2O[C@@H](C)[C@H](O[C@@H]3OC[C@@H](O)[C@H](O)[C@H]3O)[C@@H](O)[C@H]2O)[C@H](OC(=O)[C@]23CCC(C)(C)C[C@H]2C2=CCC4[C@@]5(C)CC[C@H](O[C@@H]6O[C@H](C(=O)O)[C@@H](O)[C@H](O)[C@H]6O[C@@H]6O[C@H](CO)[C@H](O)[C@H](O)[C@H]6O)[C@@](C)(C=O)C5CC[C@@]4(C)[C@]2(C)C[C@H]3O)O[C@@H]1C` (stereo partly drawn), the activity change, negative = inhibition in test [1] is 1.92% [at 19.1 µM]; in test [2], 10.8% [at 10.7 µM].

With `CCCc1cc(C)[nH]c(=O)c1CNC(=O)c1cc(-c2ccnc(N3CCN(C)CC3)c2)cc2c1cnn2C(C)C`, the Potency entry in test [1] and in test [2] was “inactive” each time.

For the compound `C/C1=C/CCC2=CC(OC2=O)C(C)(C)/C=C/C1=O` (stereo not drawn), the Potency entry in test [1] and in test [2] was “inactive” each time.

In the case of `COC(=O)c1ccc(N2CCN(C)CC2)c(NC(=O)c2cccc(OC)c2)c1`, the Potency entry in test [1] and in test [2] was “inactive” each time.

For the compound `COc1cc(C(=O)NCC2(N(C)C)CCCC2)cc(OC)c1OCc1ccccc1`, the Potency result in test [1] and in test [2] was “inactive” in each case.

For `Cn1c(=O)c2c(ncn2Cc2ccc(C(C)(C)C)cc2)n(C)c1=O`, the Potency entry in test [1] and in test [2] was “inactive” each time.

Take `CCCN(CCc1ccsc1)C1CCc2c(O)cccc2C1` (stereo not drawn): the Potency result in test [1] and in test [2] was “inactive” in each case.

Take `O=C(c1ccccn1)N(Cc1cccs1)C1(C(=O)NC2CCCCC2)CCCCC1`: the Potency result in test [1] and in test [2] was “inactive” in each case.

For `CN(C)N(C)C(=O)[C@@]1(Cc2ccccc2)CCCN(C(=O)[C@@H](Cc2c[nH]c3ccccc23)NC(=O)C(C)(C)N)C1`, the Potency result in test [1] and in test [2] was “inactive” throughout.

In the case of `COc1ccc(C(=O)Nc2c(Cl)cncc2Cl)cc1OC1CCCC1`, the Potency entry in test [1] and in test [2] was “inactive” throughout.

`Cc1nc(-c2cn3c(n2)-c2ccc(-c4cnn(C(C)(C)C(N)=O)c4)cc2OCC3)n(C(C)C)n1`: the Potency result in test [1] and in test [2] was “inactive” throughout.

Turning to `COc1cc(N(C)CCN(C)C)c(N)cc1Nc1nccc(-c2cn(C)c3ccccc23)n1`, the Potency result in test [1] and in test [2] was “inactive” throughout.

With `COc1cc2nc(N3CCN(C(=O)COc4c(OC)cccc4C(C)C)CC3)nc(N)c2cc1OC`, the Potency entry in test [1] and in test [2] was “inactive” each time.

Regarding `Nc1ncnc2c1c(-c1ccc(Cl)cc1)nn2-c1cccc(-c2cnnn2Cc2cccc(-c3ccccc3)c2)c1`, the Potency result in test [1] and in test [2] was “inactive” throughout.

Take `CCC[C@H](N[C@H]1CCc2cc(F)cc(F)c2C1)C(=O)Nc1cn(C(C)(C)CNCC(C)(C)C)cn1`: the Potency entry in test [1] and in test [2] was “inactive” throughout.

Take `CC(=O)O[C@@H]1[C@@H](O)[C@H](O[C@@H]2[C@@H](O)[C@@H](O)[C@H](O[C@H]3[C@H](O[C@H]4[C@H](O[C@H]5CC[C@@]6(C)C(CC[C@]7(C)C6CC=C6[C@@H]8CC(C)(C)CC[C@]8(C(=O)O)CC[C@]67C)[C@]5(C)CO)O[C@H](CO)[C@@H](O)[C@@H]4O)OC[C@@H](O)[C@@H]3O)O[C@H]2C)OC[C@H]1O` (stereo partly drawn): the Potency entry in test [1] and in test [2] was “inactive” each time.

As to `CNc1nc(NCc2ccc(NS(C)(=O)=O)cc2Cl)cc(-c2ccccn2)n1`, the Potency result in test [1] and in test [2] was “inactive” in each case.

Regarding `O=C(CCl)Nc1cccc(NC2=NS(=O)(=O)c3ccccc32)c1`, the Potency entry in test [1] and in test [2] was “inactive” each time.

In the case of `CC(=O)OC1CC2(C)C(CCC(C)C23Cc2c(O)cc(CO)c(C=O)c2O3)C(C)(C)C1O` (stereo not drawn), the Potency entry in test [1] and in test [2] was “inactive” each time.

Regarding `O=c1nc(-c2ccccn2)sc2ccccc12`, the Potency result in test [1] and in test [2] was “inactive” in each case.

Regarding `COc1cccc(OCCCN)c1-c1cc(Nc2cnc(C#N)cn2)n[nH]1`, the Potency entry in test [1] and in test [2] was “inactive” in each case.

Regarding `COc1cc(N2CCOCC2)ccc1NC(=O)c1csc(-c2cccnc2)n1`, the Potency entry in test [1] and in test [2] was “inactive” each time.

Consider `NC(=O)c1cnc(N[C@@H]2CCCC[C@H]2N)nc1Nc1cccc(-n2nccn2)c1`, for which the Potency entry in test [1] and in test [2] was “inactive” each time.

Take `Cn1ncnc1[C@H]1c2n[nH]c(=O)c3cc(F)cc(c23)N[C@@H]1c1ccc(F)cc1`: the Potency result in test [1] and in test [2] was “inactive” each time.
